For some of these results: Entries with a potency or affinity are not part of this list.
Columns and labels:
Set-up in all cases: scale not given: direction of the effect not stated beside the values
[1] = molecular target: Protein translocase subunit SecA (Escherichia coli (strain K12)) (UniProt P10408); assay: Assay to Identify E. coli SecA ATPase Inhibitors; format: functional; settings: 30 µM
[2] = molecular target: T1, Ubiquitin-activating enzyme e1, putative (Leishmania donovani (strain BPK282A1)) (UniProt E9BSI1); assay: Leishmania donovani Ubiquitin Activating Enzyme (LdE1); format: functional; settings: 30 µM
T1 sequence (whole entry): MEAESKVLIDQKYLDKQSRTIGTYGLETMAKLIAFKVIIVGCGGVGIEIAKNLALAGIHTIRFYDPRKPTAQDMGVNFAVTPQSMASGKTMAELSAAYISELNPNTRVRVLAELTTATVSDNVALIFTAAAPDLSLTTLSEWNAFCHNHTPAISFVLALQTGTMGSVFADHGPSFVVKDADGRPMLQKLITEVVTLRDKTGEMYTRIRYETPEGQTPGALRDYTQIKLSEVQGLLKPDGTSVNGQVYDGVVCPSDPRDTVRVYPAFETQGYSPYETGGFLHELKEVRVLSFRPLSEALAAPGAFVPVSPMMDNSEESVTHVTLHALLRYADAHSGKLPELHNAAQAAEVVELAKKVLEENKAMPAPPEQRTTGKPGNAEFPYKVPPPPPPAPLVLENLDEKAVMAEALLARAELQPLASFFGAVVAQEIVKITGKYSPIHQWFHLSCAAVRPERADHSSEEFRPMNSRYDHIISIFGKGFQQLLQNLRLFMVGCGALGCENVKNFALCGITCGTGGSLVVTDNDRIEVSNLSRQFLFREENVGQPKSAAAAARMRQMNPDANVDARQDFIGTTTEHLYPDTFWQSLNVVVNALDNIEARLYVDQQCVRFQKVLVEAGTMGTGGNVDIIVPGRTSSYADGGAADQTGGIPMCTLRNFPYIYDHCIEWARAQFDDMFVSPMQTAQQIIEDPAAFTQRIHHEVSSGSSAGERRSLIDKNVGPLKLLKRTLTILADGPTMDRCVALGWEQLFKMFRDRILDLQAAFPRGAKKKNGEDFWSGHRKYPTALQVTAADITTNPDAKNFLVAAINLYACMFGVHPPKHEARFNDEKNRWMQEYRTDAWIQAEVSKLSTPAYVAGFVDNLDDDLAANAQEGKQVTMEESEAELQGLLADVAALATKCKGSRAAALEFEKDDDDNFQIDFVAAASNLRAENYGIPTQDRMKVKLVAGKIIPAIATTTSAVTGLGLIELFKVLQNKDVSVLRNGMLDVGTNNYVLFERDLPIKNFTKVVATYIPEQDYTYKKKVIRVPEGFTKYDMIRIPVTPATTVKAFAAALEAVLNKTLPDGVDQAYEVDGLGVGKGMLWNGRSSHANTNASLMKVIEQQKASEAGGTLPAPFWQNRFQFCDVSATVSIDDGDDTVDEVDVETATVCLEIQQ

[3] = molecular target: AMP-activated protein kinase, AMPK (Homo sapiens) (UniProt P54646+O43741+P54619+Q9UGJ0+Q9Y478+Q13131+Q9UGI9); assay: AMP-dependent Kinase enzyme assay. An in vitro enzyme assay that detects ADP turnover that is directly proportional to AMPK activity. This uses naive AMPK that is activated during the assay with MK-8722; format: functional; settings: 30 µM
[4] = molecular target: Sialic acid-binding Ig-like lectin 9 (Homo sapiens) (UniProt Q9Y336); assay: Hs-Siglec9 ALPHAscreen SOP 20170721; settings: 10 µM
Trypanosoma cruzi = assay: Trypanosoma cruzi phosphomannomutase and mannose-1-phosphate guanylyltransferase assay; format: functional; settings: 10 µM
[5] = molecular target: T2, Arginase-2, mitochondrial (Homo sapiens) (UniProt P78540); assay: in vitro enzyme assay to detect the production of urea directly proportional to the activity of Arginase II; format: functional; settings: 33.3 µM; also: in the data most compounds retested in dose-response had high values
T2 sequence (whole entry): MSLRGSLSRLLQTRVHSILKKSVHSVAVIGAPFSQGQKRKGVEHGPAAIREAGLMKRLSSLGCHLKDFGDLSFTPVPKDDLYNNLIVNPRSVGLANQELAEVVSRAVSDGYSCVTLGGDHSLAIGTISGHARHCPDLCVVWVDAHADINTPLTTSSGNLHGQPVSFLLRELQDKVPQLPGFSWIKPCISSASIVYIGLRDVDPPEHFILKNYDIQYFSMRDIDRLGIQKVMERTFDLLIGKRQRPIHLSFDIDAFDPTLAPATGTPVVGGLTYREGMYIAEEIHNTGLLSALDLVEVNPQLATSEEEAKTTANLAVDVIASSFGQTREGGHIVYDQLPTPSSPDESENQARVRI

[6] = molecular target: T3, Proteasome subunit beta (Trypanosoma cruzi) (UniProt O96673); assay: Trypanosoma cruzi proteasome chymotrypsin-like activity (TcProtChymo) assay.; also: in the data most compounds retested in dose-response had high values; format: functional; settings: 9.37 µM
T3 sequence (whole entry): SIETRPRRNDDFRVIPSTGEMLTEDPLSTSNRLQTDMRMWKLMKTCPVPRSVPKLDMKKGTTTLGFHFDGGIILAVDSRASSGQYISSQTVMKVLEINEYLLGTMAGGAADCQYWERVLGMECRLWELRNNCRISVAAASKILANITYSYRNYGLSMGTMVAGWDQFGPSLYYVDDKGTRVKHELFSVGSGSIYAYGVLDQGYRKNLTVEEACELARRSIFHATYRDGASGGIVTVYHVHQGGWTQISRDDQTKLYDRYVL

Homo sapiens = species: Homo sapiens; assay: To identify inhibition of the IFN signalling (Jak-Stat) pathway via expression of an eGFP reporter gene under the control of an IFN-stimulated response element (ISRE) containing MxA promoter.; format: functional; settings: 30 µM
[7] = molecular target: T4, Tyrosyl-tRNA synthetase, putative (Trypanosoma cruzi (strain CL Brener)) (UniProt Q4DSP6); assay: Trypanosoma cruzi tyrosyl tRNA synthetase (TcYRS) _High Tyrosine SOP; format: functional; settings: 30 µM; also: in the data most compounds retested in dose-response had high values
T4 sequence (whole entry): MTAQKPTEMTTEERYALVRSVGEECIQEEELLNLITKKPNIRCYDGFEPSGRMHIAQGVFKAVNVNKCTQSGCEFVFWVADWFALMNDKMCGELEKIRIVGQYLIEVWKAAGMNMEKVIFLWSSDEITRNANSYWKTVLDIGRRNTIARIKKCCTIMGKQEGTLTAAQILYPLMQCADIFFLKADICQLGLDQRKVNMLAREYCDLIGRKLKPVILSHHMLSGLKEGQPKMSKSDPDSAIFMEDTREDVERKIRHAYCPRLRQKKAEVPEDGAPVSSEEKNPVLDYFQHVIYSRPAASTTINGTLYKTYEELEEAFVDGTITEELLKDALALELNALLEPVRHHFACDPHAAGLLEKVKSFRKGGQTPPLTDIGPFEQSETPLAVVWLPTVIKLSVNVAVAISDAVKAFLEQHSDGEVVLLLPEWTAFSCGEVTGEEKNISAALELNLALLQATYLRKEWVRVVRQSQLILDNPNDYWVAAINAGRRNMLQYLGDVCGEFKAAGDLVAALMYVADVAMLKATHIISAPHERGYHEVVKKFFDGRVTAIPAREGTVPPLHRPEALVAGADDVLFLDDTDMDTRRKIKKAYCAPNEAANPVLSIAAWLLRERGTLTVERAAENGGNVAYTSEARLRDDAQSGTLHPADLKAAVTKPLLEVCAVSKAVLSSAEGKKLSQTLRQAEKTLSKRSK

[8] = molecular target: T4, Tyrosyl-tRNA synthetase, putative (Trypanosoma cruzi (strain CL Brener)); assay: Trypanosoma cruzi tyrosyl tRNA synthetase (TcYRS) SOP; format: functional; settings: 30 µM
[9] = molecular target: Chromo domain-containing protein 1 (Saccharomyces cerevisiae (strain ATCC 204508 / S288c) (Baker's yeast)) (UniProt P32657); assay: ScCHD-1 Enzyme Inhibition Assay; format: functional; settings: 30 µM; also: in the data most compounds retested in dose-response had high values
Chromo domain-containing protein 1 (Saccharomyces cerevisiae (strain ATCC 204508 / S288c) (Baker's yeast)), sequence (P32657 whole entry, the tested form may be a part): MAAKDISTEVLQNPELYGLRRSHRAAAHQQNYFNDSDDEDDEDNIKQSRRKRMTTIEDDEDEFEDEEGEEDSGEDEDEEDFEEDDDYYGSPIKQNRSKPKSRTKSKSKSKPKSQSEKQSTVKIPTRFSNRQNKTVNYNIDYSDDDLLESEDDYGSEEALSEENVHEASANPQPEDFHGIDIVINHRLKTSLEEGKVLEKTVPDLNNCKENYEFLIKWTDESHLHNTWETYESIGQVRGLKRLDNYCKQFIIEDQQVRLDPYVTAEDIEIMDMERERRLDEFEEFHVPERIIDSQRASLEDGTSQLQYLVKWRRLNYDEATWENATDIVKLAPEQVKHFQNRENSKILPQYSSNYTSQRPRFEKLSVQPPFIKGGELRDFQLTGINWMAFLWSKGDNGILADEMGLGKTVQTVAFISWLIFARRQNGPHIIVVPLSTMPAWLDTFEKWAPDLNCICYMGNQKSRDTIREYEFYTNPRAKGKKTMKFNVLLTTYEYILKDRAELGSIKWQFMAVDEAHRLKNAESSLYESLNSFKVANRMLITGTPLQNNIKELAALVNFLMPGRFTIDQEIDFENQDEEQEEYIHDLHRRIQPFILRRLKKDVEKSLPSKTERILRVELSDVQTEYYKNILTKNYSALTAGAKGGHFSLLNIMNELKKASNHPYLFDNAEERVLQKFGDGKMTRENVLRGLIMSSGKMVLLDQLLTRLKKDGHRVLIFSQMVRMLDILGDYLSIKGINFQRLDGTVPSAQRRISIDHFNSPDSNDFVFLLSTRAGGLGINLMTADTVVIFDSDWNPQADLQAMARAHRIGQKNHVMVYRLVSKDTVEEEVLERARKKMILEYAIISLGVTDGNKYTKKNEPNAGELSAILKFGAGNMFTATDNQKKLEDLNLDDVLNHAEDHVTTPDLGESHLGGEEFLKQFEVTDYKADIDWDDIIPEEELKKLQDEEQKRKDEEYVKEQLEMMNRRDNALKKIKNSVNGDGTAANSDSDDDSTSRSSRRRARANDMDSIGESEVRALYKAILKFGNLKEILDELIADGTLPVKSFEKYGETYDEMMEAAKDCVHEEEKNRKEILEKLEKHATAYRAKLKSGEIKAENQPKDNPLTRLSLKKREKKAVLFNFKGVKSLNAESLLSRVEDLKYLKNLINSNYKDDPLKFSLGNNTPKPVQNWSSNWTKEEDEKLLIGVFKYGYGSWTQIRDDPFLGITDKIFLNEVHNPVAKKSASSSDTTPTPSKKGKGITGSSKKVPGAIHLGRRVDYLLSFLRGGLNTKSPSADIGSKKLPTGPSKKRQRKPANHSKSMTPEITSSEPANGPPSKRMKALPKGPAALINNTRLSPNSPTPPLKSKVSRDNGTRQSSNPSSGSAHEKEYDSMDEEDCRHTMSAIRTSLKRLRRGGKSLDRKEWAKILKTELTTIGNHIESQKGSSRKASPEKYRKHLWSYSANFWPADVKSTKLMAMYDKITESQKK

Sialic acid-binding Ig-like lectin 9 (Homo sapiens), sequence (Q9Y336 whole entry): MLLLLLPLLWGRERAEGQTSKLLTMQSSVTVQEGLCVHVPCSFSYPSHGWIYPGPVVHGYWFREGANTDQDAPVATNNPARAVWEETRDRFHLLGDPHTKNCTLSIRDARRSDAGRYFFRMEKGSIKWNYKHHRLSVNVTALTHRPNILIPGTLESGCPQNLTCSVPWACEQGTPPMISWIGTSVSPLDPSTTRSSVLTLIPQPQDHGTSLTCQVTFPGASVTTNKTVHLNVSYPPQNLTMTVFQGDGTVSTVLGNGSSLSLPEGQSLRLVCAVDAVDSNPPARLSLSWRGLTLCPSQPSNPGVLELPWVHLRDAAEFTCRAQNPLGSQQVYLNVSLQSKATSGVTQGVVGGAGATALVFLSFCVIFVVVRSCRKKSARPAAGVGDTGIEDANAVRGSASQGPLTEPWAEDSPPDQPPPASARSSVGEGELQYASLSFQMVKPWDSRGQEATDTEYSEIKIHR
Protein translocase subunit SecA (Escherichia coli (strain K12)), sequence (P10408 whole entry): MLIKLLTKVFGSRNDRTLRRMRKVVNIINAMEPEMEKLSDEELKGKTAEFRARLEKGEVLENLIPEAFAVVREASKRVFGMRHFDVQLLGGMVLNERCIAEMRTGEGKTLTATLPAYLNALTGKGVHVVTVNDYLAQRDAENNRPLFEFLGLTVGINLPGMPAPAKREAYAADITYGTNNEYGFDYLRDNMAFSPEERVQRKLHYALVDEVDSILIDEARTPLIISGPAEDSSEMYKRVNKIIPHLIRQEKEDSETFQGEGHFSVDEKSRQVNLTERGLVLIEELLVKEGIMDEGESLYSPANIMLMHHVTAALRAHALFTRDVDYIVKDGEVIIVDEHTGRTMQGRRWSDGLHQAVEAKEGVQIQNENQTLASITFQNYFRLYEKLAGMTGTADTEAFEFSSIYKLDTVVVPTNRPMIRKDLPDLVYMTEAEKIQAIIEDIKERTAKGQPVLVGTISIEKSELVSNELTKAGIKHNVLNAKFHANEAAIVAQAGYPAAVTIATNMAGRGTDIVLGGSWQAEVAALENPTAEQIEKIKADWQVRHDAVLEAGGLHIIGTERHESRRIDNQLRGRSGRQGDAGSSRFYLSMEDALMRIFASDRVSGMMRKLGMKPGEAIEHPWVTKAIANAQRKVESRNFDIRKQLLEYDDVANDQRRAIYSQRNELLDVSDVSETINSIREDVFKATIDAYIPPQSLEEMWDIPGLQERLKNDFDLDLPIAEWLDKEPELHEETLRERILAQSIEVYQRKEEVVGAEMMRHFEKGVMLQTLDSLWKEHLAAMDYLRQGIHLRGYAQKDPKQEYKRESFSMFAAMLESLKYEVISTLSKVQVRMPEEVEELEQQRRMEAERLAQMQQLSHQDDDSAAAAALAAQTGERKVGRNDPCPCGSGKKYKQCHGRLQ

Row | Structure (SMILES) | Percent Effect [1] [%] | Percent Effect [2] [%] | Percent Effect [3] [%] | Percent Effect [4] [%] | Percent Effect (Trypanosoma cruzi) [%] | Percent Effect [5] [%] | Percent Effect [6] [%] | Percent Effect (Homo sapiens) [%] | Percent Effect [7] [%] | Percent Effect [8] [%] | Percent Effect [9] [%]
1 | CNC(=O)CS(=O)(=O)C1CCN(S(=O)(=O)c2c(F)cccc2F)CC1 | -2.05 | -2.74 | 6.92 | 0.634 | 5.68 | -1.82 | 3.9 | -17.8 | 1.07 | 0 | -1.05
2 | CC(C)(C(=O)NCC1CC1)c1ccccc1F | -8.21 | 4.17 | -4.88 | 2.97 | -4.18 | 0.442 | 15.6 | -2.36 | 2.1 | 2.56 | -3.44
3 | CCn1cnnc1C1CCN(C(=O)c2ccc3cc[nH]c3c2)CC1 | -5.68 | 7.89 | 11.4 | 8.5 | -3.21 | 3.55 | 11 | -5.37 | -2.13 | 7.79 | -4.05
4 | CCN1C[C@@H]2[C@@H](OC)CCN(S(=O)(=O)c3ccccc3F)[C@@H]2C1 | -2.71 | 5.33 | 11.3 | 0.304 | -2.56 | 4.43 | 0.793 | 4.67 | -1.06 | 3.85 | -0.244
5 | c1cnn(CC2CN(Cc3ccc(-n4ccnc4)cc3)CCO2)c1 (stereo unspecified) | -2.02 | 17.7 | -6.89 | 4.49 | 3.68 | 0.76 | 6.14 | 0.886 | 9.36 | 24.1 | -2.59
6 | Cc1cc2c(=O)n3c(nc2s1)CCN(Cc1ccncc1)CC3 | 2.21 | 4.05 | 13.8 | -10.1 | -4.94 | 5.8 | 4.21 | 19.7 | 3.23 | 9.09 | -10.3
7 | COc1ccc(OCCNCCn2cccn2)cc1 | 1.21 | 1.27 | -2.53 | 10.8 | -1.95 | 7.1 | 6.69 | 6.41 | -1.04 | 2.53 | -1.82
8 | Cc1cnn(CC2CCCN2C(=O)c2cc3ccccc3[nH]2)c1 (stereo unspecified) | -8.63 | 13 | -0.229 | -0.244 | 7.74 | -1.05 | 7.2 | 1.95 | 3.81 | 11.8 | -12.1
9 | O=C(C1CCOCC1)N1C[C@@H]2C[C@@H](c3nc(C4CC4)cs3)O[C@@H]2C1 | 0.171 | 16.4 | -11.2 | 8.5 | 3.57 | -11.6 | 13.8 | 1.09 | 11.5 | 21 | 0.447
10 | Cc1noc2ncc(C(=O)N3CCCC3c3ccncc3)cc12 (stereo unspecified) | -7.65 | 20.2 | -6.44 | 0.762 | 10.1 | -3.42 | 17.4 | 21.9 | 5.42 | 24.1 | -9.53
11 | CC(C(=O)N1CCCN(c2ncccc2C#N)CC1)n1cccn1 (stereo unspecified) | -3.42 | 10.5 | 0.522 | -3.82 | -6.63 | 4.68 | 4.32 | 3.06 | 5.42 | 11.1 | -6.77

— ChEMBL document CHEMBL3988442, “University of Dundee, Small-Polar-MMV Screening Library” (2021)
